Test results from PubChem BioAssay (EPA / NIEHS).
Calls of active or inactive are those of the source. The calls were made as follows: active = hit-call score of the fitted dose curve at least 0.9, where 1 is the maximum; inactive = score below 0.9.

What follows are molecules tested on CD40, CD40 (gene 958) (assay: BSK_SAg_CD40: BioMAP Diversity Plus: SAg Assay for CD40 Biomarker Activity (AID 2283088)). Details: primary human HUVEC with PBMC; actives raise or lower the signal.
Method in brief: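 Fluorescence ELISA read-out of CD40 from umbilical vein endothelium plus peripheral blood mononuclear cells, sampled 24 h after dosing. Values come from bidirectional curve fitting with DMSO as baseline.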

SMILES	outcome	AC50
O=C(O)Cc1cc(I)c(Oc2ccc(O)c(I)c2)c(I)c1	inactive	
Cc1cccc2ccccc12	inactive	
O=c1c(-c2ccc(O)cc2)coc2cc(O)cc(O)c12		25.6 µM (active)
CC/C(=C(/CC)c1ccc(O)cc1)c1ccc(O)cc1		17.8 µM (active)
Cc1cc(F)ccc1-c1cc(N2CC[C@@H](O)[C@H]2CO)ncc1N(C)C(=O)C(C)(C)c1cc(C(F)(F)F)cc(C(F)(F)F)c1		9.9 µM (active)
O=C1O[C@H]([C@@H](O)CO)C(O)=C1O	inactive	
CO[C@H]1/C=C/O[C@@]2(C)Oc3c(C)c(O)c4c(O)c(c(/C=N/N5CCN(C)CC5)c(O)c4c3C2=O)NC(=O)/C(C)=C\C=C\[C@H](C)[C@H](O)[C@@H](C)[C@@H](O)[C@@H](C)[C@H](OC(C)=O)[C@@H]1C	inactive	
C[C@]12CC[C@@H]3c4ccc(O)cc4CC[C@H]3[C@@H]1CCC2=O	inactive	
Oc1ccc2ccccc2c1	inactive	
c1ccc(C[n+]2cccc3ccccc32)cc1	inactive	
CCCCCCCCCCCO	inactive	
O=C(Nc1ccc(Cl)cc1)Nc1ccc(Cl)c(Cl)c1		3.04 µM (active)
CCCCCCCCOC(=O)c1cc(O)c(O)c(O)c1		14.8 µM (active)
CN1C(=O)N(c2ccccc2Br)Cc2cnc(Nc3ccc4c(c3)OCC(CO)O4)nc21 (stereo unspecified)		2.19 µM (active)
Cc1occc1C(=O)Nc1ccc(C(=O)N2CCC(F)(F)/C(=C\C(=O)N3CCC(N4CCCCC4)CC3)c3ccccc32)cc1	inactive	
Cc1oc2c(NC(=O)c3c(Cl)cccc3Cl)cccc2c1C(C)(C)O		20.9 µM (active)
